A selection: hits, their analogues and other compounds. The true share with any hit is near 11%.
IMPase Li cell = cell-permeable IMPase inhibitors with lithium potentiation; CHO-M1 cells, IP1 TR-FRET (IP-One), carbachol + lithium; Potency, µM (doses to about 59.4 µM), for the others: at the top dose activity, negative = IMPase inhibition, usual class: inhibitors; 0.35% of 210,000 active; AID 1457;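 also: IP1 builds up when IMPase is blocked and the TR-FRET signal falls; potency is read from the fitted curve at half-maximal effect; plate controls were basal vehicle for no effect and high inhibitor control for full effect; nearly all actives have a fitted effect of over 50% in size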
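Steps: plate 2000 CHO-M1 cells per well and culture 16–30 h; add compound and lithium; incubate 30 min, 37C; add d2-IP1 tracer and Eu cryptate anti-IP1 antibody in lysis buffer; read after 10 min at room temperature.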
ALDH1A1 block = blocks purified human ALDH1A1 activity; 7.3% of 220,000 active; Potency, µM (doses to about 75.3 µM), for inactives: top-dose activity, negative = inhibition, hits mostly inhibitors; P00352; Purified ALDH1A1, NADH fluorescence, propionaldehyde substrate; active = well fitted inhibition curve with a large enough effect, not every such curve was filed as active; inconclusive = small, poorly fitted or top-dose-only effect, or another doubt; inactive = no such curve, though single readings can be large or run the other way;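 also: potency is read from the fitted curve at half-maximal effect; plate controls were no enzyme wells and a reference inhibitor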
Target sequence (P00352 whole entry, looked up): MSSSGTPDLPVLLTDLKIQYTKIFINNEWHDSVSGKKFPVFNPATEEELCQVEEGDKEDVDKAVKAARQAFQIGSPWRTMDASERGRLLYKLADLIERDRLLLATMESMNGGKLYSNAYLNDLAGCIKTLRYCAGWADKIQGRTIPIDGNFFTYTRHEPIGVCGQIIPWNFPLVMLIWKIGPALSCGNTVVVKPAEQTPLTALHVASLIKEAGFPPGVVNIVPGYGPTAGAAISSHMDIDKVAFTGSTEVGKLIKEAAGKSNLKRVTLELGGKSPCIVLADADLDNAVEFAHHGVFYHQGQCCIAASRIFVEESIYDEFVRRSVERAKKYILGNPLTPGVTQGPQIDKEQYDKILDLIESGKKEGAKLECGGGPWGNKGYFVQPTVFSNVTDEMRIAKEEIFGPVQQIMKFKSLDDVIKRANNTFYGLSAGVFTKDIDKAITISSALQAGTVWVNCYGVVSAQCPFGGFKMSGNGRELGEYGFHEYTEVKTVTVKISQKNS
HPGD inh = HPGD (human) dehydrogenase inhibition; 4.3% of 150,000 active; AID 894; Potency, µM, for inactives: at the top dose activity change, negative = inhibition, hits mostly inhibitors; purified HPGD, NADH fluorescence kinetic, PGE2 substrate; active = well fitted inhibition curve with a large enough effect, not every such curve was filed as active; inconclusive = small, poorly fitted or top-dose-only effect, or another doubt; inactive = no such curve, though single readings can be large or run the other way; also: potency is read from the fitted curve at half-maximal effect
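NADH formation kinetics: reaction with 30 uM PGE2 and 1 mM NAD+ (final), 20 nM enzyme, Tris-HCl pH 8 with Tween 20, after 15 min compound preincubation at room temperature. Fluorescence change, last versus first of five reads.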
ALOX12 inhib = inhibitors of human 12-lipoxygenase (ALOX12); P18054; purified 12-hLO, xylenol orange hydroperoxide absorbance; Potency, µM (series often up to 57.1 µM), for the others: at the top dose activity change, negative = inhibition, actives largely listed as inhibitors; 0.12% of 150,000 active; AID 1452; also: potency is read from the fitted curve at half-maximal effect; nearly all actives have a fitted effect of over 55% in size
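Xylenol orange chromogenic assay: hydroperoxide from 12hLO oxidises Fe(II), giving red-shifted Fe(III)-XO absorbance. Conditions: 150 nM enzyme, 40 uM arachidonic acid, 25 mM Hepes pH 7.0, 0.01% Triton X-100, 30 min, room temperature.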
IMPase cell inh = cell-permeable inhibitors of inositol monophosphatase (IMPase); CHO-M1 cells, IP1 accumulation, HTRF TR-FRET ratio; inhibition (IP1 accumulation), % at 46.1 µM; 120,000 tested, under 10 active; active = well fitted curve in the direction sought with a large enough effect in the signal ratio, not every such curve was filed as active; inconclusive = small, poorly fitted or top-dose-only effect, or a change in a side signal; inactive = no such curve, though single readings can be large or run the other way; the % refers to the signal ratio;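 also: cells stimulated with carbachol in lithium chloride buffer; plate controls were DMSO basal wells for no effect and reference inhibitor wells for full effect; higher means more IMPase inhibition seen as more IP1 and lower FRET ratio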
Target sequence (P97697 whole entry, looked up): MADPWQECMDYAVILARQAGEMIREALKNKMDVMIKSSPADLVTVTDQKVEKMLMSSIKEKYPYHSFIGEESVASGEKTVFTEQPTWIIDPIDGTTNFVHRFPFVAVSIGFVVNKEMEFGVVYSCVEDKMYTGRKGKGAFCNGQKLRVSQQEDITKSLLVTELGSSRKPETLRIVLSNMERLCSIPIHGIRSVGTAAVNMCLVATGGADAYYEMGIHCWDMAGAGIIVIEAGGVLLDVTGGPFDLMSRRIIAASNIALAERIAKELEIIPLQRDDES
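CHO-M1, 2000 cells/well, cultured 16–30 h; cpd up to 46 uM; carbachol (50 uM solution, stimulation buffer w/ 50 mM LiCl, pH 7.4), 30 min 37C; IP-One TR-FRET, 10 min RT; Ex 320/Em 665, 620; Hill-fit AC50.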
PNC inhibitor = blocks assembly of the perinucleolar compartment | PC3M PTB-GFP, PNC prevalence imaging, 16 h; active compounds read low | 3.1% of 140,000 active | activity change (PNC), negative = inhibition, % at 10 µM;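 active = readout at or below -70, meaning at least 70% loss of cells showing the perinucleolar compartment, a nuclear body marking cancer cells; inconclusive = readout between -30 and a set limit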;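 also: plate controls were DMSO wells for no effect and camptothecin positive control wells for full effect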
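Compounds are pinned in duplicate onto adhered PC3M cells stably expressing GFP-tagged PTB and incubated 16 h at 37 C. Cells are then fixed, nuclei stained with Hoechst, and PNC-positive cells counted.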
An asterisk follows results filed as active; ? = inconclusive; . = no result given; ! = not confirmed by another sample; [ ] = another dose, or the depositor's remark. Unless noted, calls follow the shape of the dose curve; as a rule, active = well fitted curve in the direction sought with a large enough effect; inconclusive = small, poorly fitted or top-dose-only effect, or another doubt; inactive = no such curve, though single readings can be large; an effect the other way counts as inactive or inconclusive. Unless noted, % is scaled to controls: 0 for no effect and ±100 for the full control effect.

SMILES	IMPase Li cell	ALDH1A1 block	HPGD inh	ALOX12 inhib	IMPase cell inh	PNC inhibitor
Nc1cc(Cl)ccc1Oc1ccc(Cl)cc1	3%[38.3 µM]	1.6µM*	22µM*	-5%	-2	3
COc1cc(C(=O)NC(=S)Nc2ccc(N3CCCC3)cc2)cc(OC)c1OC	.	28µM*	.	?	1	28
CCn1nnnc1SCC(=O)N1c2ccccc2Sc2ccccc21	17%	13µM*	-6%	0%	15	0
COc1ccc(Cl)cc1NC(=O)CN1CCCCCC1	22%	18µM*	.	.	.	.
CSc1nsc(/C=C/Nc2ccc(C)c(C)c2)c1C#N	6%	14µM*	.	.	.	.
CCOC(=O)/C(C#N)=C/c1ccc(SC)cc1	-10%	18µM*	.	.	.	.
O=[N+]([O-])C(=C1Nc2ccccc2N1)C(Cl)=C(Cl)Cl	3%	6.3µM*	.	.	.	.
N#C/C(=C\c1ccco1)Sc1nc2ccccc2s1	48%[38.3 µM]	13µM*	10µM*	-7%	4	-4
O=S(=O)(O)C(c1ccccc1)[C@@H](O)c1ccccc1 (some centres undefined)	-4%	24%[13.5 µM]	-9%	.	.	.
O=C(C(=O)N1CCCc2ccccc21)N1CCCc2ccccc21	-1%	0%	0%	-4%	.	?
CCOP(=O)(OCC)C(C#N)=C1SCN(c2ccc(Cl)cc2)CS1	3%	-10%	20µM*	-1%	21	-20
CC(=O)NCCc1c[nH]c2ccc(O)cc12	14%	-5%	11µM*!	-2%	10	.
O=C(CSc1nnc(COc2cccc3cccnc23)o1)N1CCN(C(=O)c2ccco2)CC1	6%	-3%	-15%	2%	-3	-100*
N#Cc1nc(-c2ccco2)oc1N1CCN(c2cccc(Cl)c2)CC1	40%[38.3 µM]	?	?	-4%	3	-82*
Cc1c(C=O)c2ccccn2c1C(=O)c1ccc(Cl)c([N+](=O)[O-])c1	18%	2.8µM*	.	.	.	.
CCOc1cc(/C=N/NC(N)=O)cc(Br)c1OCc1ccccc1F	1%	9%	0%	1%	.	-92*
CN(C)c1ccc(/C=C/c2ccc3ccccc3[n+]2C)cc1	75%	-15%	-2%	0%	?	5
O=C(Nc1ccc(S(=O)(=O)Nc2ccc(F)cc2)cc1)c1ccc(CN2CCOCC2)cc1	21%	11%	.	.	.	.
O=C1C(NS(=O)(=O)c2cccs2)=C(N2CCN(c3cccc(Cl)c3)CC2)C(=O)c2ccccc21	41%[38.3 µM]	3.2µM*	-14%	-5%	5	-12
Cc1nc(NCCc2ccc(S(N)(=O)=O)cc2)c2c(C)c(C)sc2n1	43%[38.3 µM]	-10%	-9%	4%	11	?
N/C(=N\OC(=O)c1ccc(Cl)cc1Cl)c1ccc(Cl)cc1	-3%[38.3 µM]	11%	5µM*	5%	1	20
CNc1ncnc2ccc(-c3ccccc3OC)cc12	8%	?	?	-1%	.	.
COc1cccc(-n2c(CN3CCN(c4ccc(C)cc4)C(C)C3)nc3ccc([N+](=O)[O-])cc3c2=O)c1 (centres undefined)	-2%	25µM*	-5%	0%	.	26
C(/C=C\c1ccccc1)=Nc1ccc2c(c1)Cc1ccccc1-2	-8%	?	-17%	0%[11.4 µM]	.	.
CSc1sc(C(=O)O)c2c1C(=O)CCC2	?	?	-18%	-1%	-27	-8
SMILES	IMPase Li cell	ALDH1A1 block	HPGD inh	ALOX12 inhib	IMPase cell inh	PNC inhibitor
CCOC(=O)c1c(NC(=O)CSc2nnc(-c3ccccc3)o2)sc(C(C)=O)c1C	?	?	18µM*	-2%	-25	-20
COC(=O)[C@@]1(Cc2ccccc2)[C@H]2c3cc(C(=O)N4CCCC4)n(Cc4ccc(O)c(OC)c4)c3C[C@H]2CN1C(=O)c1ccccc1	8%	?	-14%	-5%	.	.
CC1=NN(c2ccccc2)C(=O)/C1=C/c1c(O)n(-c2ccc(F)cc2)[nH]c1=O	1%	20µM*	-25%	-7%	.	23
Cc1ccc(-c2nc3ncccc3o2)cc1NC(=O)COc1ccc(C(C)C)cc1	.	.	.	.	-1	.
COc1cccc(C(=O)NC(=S)Nc2ccc(N(C)C)cc2)c1	14%	10µM*	-17%	?	.	15
O=C(N/N=C/c1ccc(N2CCCCC2)o1)C(O)(c1ccccc1)c1ccccc1	10%	?	32µM*	-4%	.	?
Cc1cc(NC(=O)c2cc(Cl)ccc2Cl)ccc1-c1cc2ccccc2oc1=O	.	.	.	.	-11	.
CC(C)NC(=O)CC(=O)NN=C1CCCCC1	?	-7%	.	.	.	.
CCc1ccccc1NC(=S)N(CCCN1CCOCC1)Cc1cccs1	20%	?	-4%	-1%	.	9
Cc1cccnc1N(C(=O)Nc1ccccc1)C1=NCC(C)(C)S1	5%[38.3 µM]	3%	-5%	1%	-2	-89*
CC1Cc2ccccc2N1C(=O)CSc1nc2cc3c(cc2cc1C#N)OCO3 (centres undefined)	3%[38.3 µM]	?	-21%	-7%	5	-4
CC(=O)OCC(=O)c1c[nH]c2ccccc12	0%	-8%	.	.	.	.
Cc1ccc2oc(-c3ccc(Cl)c(NC(=O)c4cc5ccccc5o4)c3)nc2c1	.	.	.	.	6	.
Cc1ccc(-n2c(-c3ccncc3)n[nH]c2=S)c(C)c1	4%	-13%	.	.	.	.
COC(=O)C(C(=O)OC)[C@@H]1O[C@@]23COC=C[C@]2(C)[C@H]3c2ccccc21	2%	-8%	-4%	.	.	.
Nc1ccc(N2CCN(c3cccc(Cl)c3)CC2)cc1	-6%	14µM*	-10%	?	.	11
Cc1ccc(NC(=O)c2c(C)nn(-c3ccccc3)c2Cl)c(C)c1	33%[38.3 µM]	-12%	14µM*	-5%	-2	37
O=C(C1=C[C@@H]2[C@H]3C(=O)N(c4ccc(Cl)cc4)C(=O)[C@H]3[C@@H](C(=O)c3ccc(Cl)cc3)N2C=C1)c1ccccc1	-15%	14µM*	32µM*	-17%	.	18
Clc1ccc(-c2n[nH]c3c2CCCC3)cc1	-2%	4%	.	.	.	.
O=C1CN(C(=O)CSc2nc(-c3ccc(Cl)cc3)cs2)c2ccccc2N1	-6%	-4%	13µM*	-1%	.	-113*
O=C(O)c1ccc2c(c1)C(=O)N(Cc1ccc3c(c1)OCO3)C2=O	-1%[38.3 µM]	-17%	4.5µM*	-7%	5	-16
Cn1nnc2sc3c(c2c1=O)CCCC3	11%[38.3 µM]	13µM*	32µM*	-7%	1	?
Cc1cc(C(=O)OCC(N)=O)c(C)n1-c1ccccc1	1%	1%	.	.	.	.
O=C(Nc1ccc(-c2nc3cc(Cl)ccc3o2)cc1)c1cc2ccccc2o1	.	.	.	.	-5	.
O=C(NC[C@H](O)c1ccccc1)c1ccccc1	0%	-1%	-24%	.	.	.

Screening results: PubChem, National Center for Advancing Translational Sciences (NCATS)
